Compounds without any hit were thinned out: in the full panel of roughly 83,000, 20% have a hit.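 A percent growth of 40 corresponds to 60% growth inhibition; 0 means no net growth; -100 means all cells died. Active threshold: below 10.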 Unmarked numbers belong to inactive results. Calls of active or inactive are those of the source.
Legend:
Experiment in all cases: NCI-60 one-dose screen, 48 h (100 = growth as untreated, 0 = no growth, -100 = all killed)
Settings in all cases: 10 µM unless noted
[1] = tested on: SR leukemia
[2] = tested on: RPMI-8226 leukemia
[3] = tested on: OVCAR-8 ovarian
[4] = tested on: OVCAR-5 ovarian
[5] = tested on: OVCAR-4 ovarian
[6] = tested on: SK-OV-3 ovarian
[7] = tested on: IGROV1 ovarian
[8] = tested on: OVCAR-3 ovarian
[9] = tested on: HS 578T breast
[10] = tested on: NCI/ADR-RES ovarian
[11] = tested on: T-47D breast
[12] = tested on: BT-549 breast
[13] = tested on: MDA-MB-435 melanoma
[14] = tested on: SW-620 colon
[15] = tested on: MCF7 breast
[16] = tested on: HCT-116 colon
[17] = tested on: HCC-2998 colon
[18] = tested on: KM12 colon

COc1cc(-c2nc3ccccc3s2)ccc1NC(=O)COc1ccc(Cl)cc1
growth [1]: 83.6%
growth [2]: 63.5%
growth [3]: -3.09% (active)
growth [4]: 61.8%
growth [5]: 6.47% (active)
growth [6]: 87.1%
growth [7]: 24.6%
growth [8]: 42.4%
growth [9]: 44.7%
growth [10]: 33.2%
growth [11]: 23%
growth [12]: 87.6%
growth [13]: 72%
growth [14]: 87.6%
growth [15]: 40.4%
growth [16]: 44.9%
growth [17]: 85.1%
growth [18]: 45.6%

Cc1ccc(-c2nc(/C=N/Nc3cc(C)nc4ccc(Cl)cc34)c(C)o2)cc1
growth [1]: 0.444% (active)
growth [2]: -48.6% (active)
growth [3]: -88.6% (active)
growth [4]: -65.4% (active)
growth [5]: -90.8% (active)
growth [6]: 96.3%
growth [7]: -69.7% (active)
growth [8]: -80.8% (active)
growth [9]: -42.8% (active)
growth [10]: -37.7% (active)
growth [11]: -74.4% (active)
growth [12]: 97%
growth [13]: -95.6% (active)
growth [14]: -70.2% (active)
growth [15]: -84.4% (active)
growth [16]: -54.3% (active)
growth [17]: -53.3% (active)
growth [18]: -58.3% (active)

C=C1CC2(OC1=O)C(=O)Nc1ccccc12 (stereo unspecified)
growth [1]: 5.16% (active)
growth [2]: 24.4%
growth [3]: 89.4%
growth [4]: 66%
growth [5]: 37.3%
growth [6]: 115%
growth [7]: 63%
growth [8]: 6.75% (active)
growth [9]: 83.1%
growth [10]: 66.5%
growth [11]: 37.3%
growth [12]: 75.3%
growth [13]: 49.7%
growth [14]: 4% (active)
growth [15]: 16.4%
growth [16]: 31.4%
growth [17]: 90.1%
growth [18]: 97.3%

C=C1C(=O)O[C@H]2[C@H]1CC/C(Cn1cc(Cc3c[nH]c4ccccc34)nn1)=C\CC[C@@]1(C)O[C@@H]21
growth [1]: -5.78% (active)
growth [2]: -26% (active)
growth [3]: 0.832% (active)
growth [4]: 76.2%
growth [5]: 43.8%
growth [6]: 97.1%
growth [7]: 40.2%
growth [8]: -28.3% (active)
growth [9]: 73.5%
growth [10]: 85.8%
growth [11]: 1.32% (active)
growth [12]: 44.2%
growth [13]: 13.6%
growth [14]: -58.7% (active)
growth [15]: -61.2% (active)
growth [16]: -89.5% (active)
growth [17]: 61.5%
growth [18]: 67.2%

O=C1c2ccccc2-c2nccc3cc(Cl)nc1c23
growth [1]: -27.8% (active)
growth [2]: 4.08% (active)
growth [3]: 51.1%
growth [4]: 96.5%
growth [5]: -96.4% (active)
growth [6]: 97.5%
growth [7]: 0.315% (active)
growth [8]: -87.3% (active)
growth [9]: -7.62% (active)
growth [10]: 69%
growth [11]: -52.5% (active)
growth [12]: 58.5%
growth [13]: -73.7% (active)
growth [14]: -54% (active)
growth [15]: -59.5% (active)
growth [16]: -91% (active)
growth [17]: 101%
growth [18]: 25.7%

NS(=O)(=O)c1ccc(-n2ncc3c(=O)[nH]c(CN4CCN(c5cc6c(cc5F)c(=O)c(C(=O)O)cn6C5CC5)CC4)nc32)cc1
growth [1]: 97.2%
growth [2]: 105%
growth [3]: 97.8%
growth [4]: 97.6%
growth [5]: 104%
growth [6]: 107%
growth [7]: 92.8%
growth [8]: 107%
growth [9]: 97.8%
growth [10]: 94.4%
growth [11]: 106%
growth [12]: 68.9%
growth [13]: 99.9%
growth [14]: 98.8%
growth [15]: 94.9%
growth [16]: 100%
growth [17]: 93.9%
growth [18]: 102%

CC[n+]1ccc2c(c1)C(=O)c1nccc3c1c-2nc1ccccc13
growth [1]: 5.79% (active)
growth [2]: 66.2%
growth [3]: -11.9% (active)
growth [4]: 87.7%
growth [5]: -67.7% (active)
growth [6]: -9.56% (active)
growth [7]: 17.1%
growth [8]: -14.6% (active)
growth [9]: -21.8% (active)
growth [10]: 75.1%
growth [11]: 8.59% (active)
growth [12]: -82.7% (active)
growth [13]: 4.27% (active)
growth [14]: 5.32% (active)
growth [15]: -6.21% (active)
growth [16]: -27.8% (active)
growth [17]: -21% (active)
growth [18]: 8.87% (active)

Cn1c2ccccc2c2c3[nH]c(=O)[nH]c(=O)c3c3c4ccccc4n(C)c3c21
growth [1]: 13.7%
growth [2]: 33.1%
growth [3]: 31.3%
growth [4]: 23.8%
growth [5]: -10.1% (active)
growth [6]: 48.6%
growth [7]: 22.5%
growth [8]: 4.89% (active)
growth [9]: -7.29% (active)
growth [10]: 32.2%
growth [11]: 42.5%
growth [12]: 39.7%
growth [13]: 36.5%
growth [14]: 33.1%
growth [15]: 32.9%
growth [16]: 17.6%
growth [17]: 73.9%
growth [18]: 24.2%

COc1cccc(-c2nc3sccn3c2-c2ccnc(NCCCNS(=O)(=O)c3ccc(Cl)cc3)c2)c1
growth [1]: 50%
growth [2]: 9.05% (active)
growth [3]: 31.1%
growth [4]: 90.6%
growth [5]: 43.1%
growth [6]: 75.3%
growth [7]: 42%
growth [8]: 51.3%
growth [9]: 65.3%
growth [10]: 26.9%
growth [11]: 2.4% (active)
growth [12]: 34.4%
growth [13]: 38.4%
growth [14]: 58.3%
growth [15]: 34.6%
growth [16]: 44%
growth [17]: 66.5%
growth [18]: 43.5%

O=C(O)c1cn(C2CC2)c2cc(N3CCN(Cc4nc5c(cnn5-c5ccc([N+](=O)[O-])cc5)c(=O)[nH]4)CC3)c(F)cc2c1=O
growth [1]: 97.5%
growth [2]: 98%
growth [3]: 99.9%
growth [4]: 103%
growth [5]: 91.9%
growth [6]: 105%
growth [7]: 94.2%
growth [8]: 112%
growth [9]: 105%
growth [10]: 106%
growth [11]: 104%
growth [12]: 96.1%
growth [13]: 100%
growth [14]: 105%
growth [15]: 91.5%
growth [16]: 99.8%
growth [17]: 112%
growth [18]: 107%

C/C(Cc1ccc(Cl)cc1)=C(\c1ccc(OCCN2CCCCCC2)cc1)c1ccc(OC(=O)Cc2ccccc2)cc1
growth [1]: 1.29% (active)
growth [2]: 33%
growth [3]: 72.1%
growth [4]: 73.8%
growth [5]: 85%
growth [6]: 90.6%
growth [7]: 44.9%
growth [8]: 69.6%
growth [9]: 62.3%
growth [10]: 72.4%
growth [11]: 57.6%
growth [12]: 89.3%
growth [13]: 46.3%
growth [14]: 57.4%
growth [15]: 18.6%
growth [16]: 38.2%
growth [17]: 22.3%
growth [18]: 50.2%

CS(=O)CCCCCN=C=S (stereo unspecified)
growth [1]: -13.9% (active)
growth [2]: 5.22% (active)
growth [3]: -8.89% (active)
growth [4]: 11.6%
growth [5]: 21.4%
growth [6]: 8.97% (active)
growth [7]: 7.98% (active)
growth [8]: -20.4% (active)
growth [9]: 11.6%
growth [10]: 1.36% (active)
growth [11]: -26.3% (active)
growth [12]: 2.12% (active)
growth [13]: 20.4%
growth [14]: 5.5% (active)
growth [15]: 0.852% (active)
growth [16]: -2.02% (active)
growth [17]: -11.3% (active)
growth [18]: -12.6% (active)

CC[C@H](Nc1ncnc(N)c1C(N)=O)c1nc2cccc(NCc3ccc(C(=O)NO)cc3)c2c(=O)n1-c1ccccc1
growth [1]: 12%
growth [2]: 51%
growth [3]: 69.4%
growth [4]: 95.5%
growth [5]: 99%
growth [6]: 91.9%
growth [7]: 71%
growth [8]: 73.1%
growth [9]: 69.7%
growth [10]: 106%
growth [11]: 42.1%
growth [12]: 88.6%
growth [13]: 81.8%
growth [14]: 66.8%
growth [15]: 82.8%
growth [16]: 67%
growth [17]: 86.1%
growth [18]: 89.6%

CCN(CC)CC(C)Nc1ccc([N+](=O)[O-])c2sc3ccccc3c(=O)c12 (stereo unspecified)
growth [1]: -32.3% (active)
growth [2]: -29.7% (active)
growth [3]: 24.6%
growth [4]: 53.9%
growth [5]: 32.9%
growth [6]: 33.8%
growth [7]: 22.3%
growth [8]: 36.6%
growth [9]: 27.7%
growth [10]: 34.7%
growth [11]: 31.2%
growth [12]: 60.4%
growth [13]: 24.1%
growth [14]: 19.1%
growth [15]: 7.9% (active)
growth [16]: 24.5%
growth [17]: 41.3%
growth [18]: 29.2%

COCCCNc1nc(NC(=O)c2ccc(F)cc2C)cc(-c2cccnc2)n1
growth [1]: 110%
growth [2]: 90.2%
growth [3]: 91.6%
growth [4]: 106%
growth [5]: 117%
growth [6]: 108%
growth [7]: 109%
growth [8]: 106%
growth [9]: 94%
growth [10]: 94.2%
growth [11]: 89.4%
growth [12]: 103%
growth [13]: 103%
growth [14]: 109%
growth [15]: 103%
growth [16]: 101%
growth [17]: 103%
growth [18]: 104%

COc1cccc(-n2cc(-c3nc(Nc4cc(C)[nH]n4)c4ccccc4n3)nn2)c1
growth [1]: 27.8%
growth [2]: 48.4%
growth [3]: 38.3%
growth [4]: 56.5%
growth [5]: 17.2%
growth [6]: 10.8%
growth [7]: 18%
growth [8]: 59.4%
growth [9]: 46.4%
growth [10]: 30.6%
growth [11]: 17.6%
growth [12]: 49.3%
growth [13]: 34%
growth [14]: 66.5%
growth [15]: 37.6%
growth [16]: 41.5%
growth [17]: 44.5%
growth [18]: 23%

O=C(O)c1ccc2c(c1Sc1ccccc1)C(=O)c1ccccc1C2=O
growth [1]: 95.6%
growth [2]: 106%
growth [3]: 105%
growth [4]: 101%
growth [5]: 92.9%
growth [6]: 101%
growth [7]: 92.2%
growth [8]: 89.6%
growth [9]: 114%
growth [10]: 105%
growth [11]: 98.6%
growth [12]: 83.8%
growth [13]: 73.1%
growth [14]: 121%
growth [15]: 95.4%
growth [16]: 98.5%
growth [17]: 105%
growth [18]: 101%
